We go through twelve molecules from PubChem BioAssay (Tox21).

Assay [1] can be described thus: Caspase-3/7 induction in CHO-K1 cells by small molecules, qHTS assay (AID 1346980). Further: nearly all actives have a fitted effect of over 15% in size. In outline: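 Wild-type CHO-K1 cells exposed to compounds for 17hr at 37 C, 5% CO2. Caspase-3/7 activity then measured by Caspase-Glo 3/7 luminescence after 30min at room temperature.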
Assay [2] is described as follows: Caspase-3/7 induction in HepG2 cells by small molecules, qHTS cell viability counter screen (AID 1346981). Further: series mostly up to about 92 µM; nearly all actives have a fitted effect of over 30% in size. In outline:
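Wild-type HepG2 cells (2,000/well) were allowed to settle for 5 hr at 37 C, 5% CO2, then dosed with compounds in DMSO by pin transfer. After 16 hr at 37 C, CellTiter-Fluor was added and fluorescence read 1 hr later.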
A general note: In qHTS, concentration-response curves come from the screen itself.

Assay [3] concerns the target Nuclear receptor subfamily 1 group I member 2 (Homo sapiens) (UniProt O75469). Nature of the assay: Human pregnane X receptor (PXR) small molecule agonists, qHTS assay (AID 1346982). Further: nearly all actives have a fitted effect of over 35% in size. Further: potency means the concentration at half of the fitted maximal effect. In outline: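 PXR-Luc HepG2 cells (CYP3A4 promoter-driven luciferase) were seeded in medium with 5% charcoal-stripped FBS, left 5 hr at 37 C, then exposed to compounds in DMSO for 24 hr. Luminescence was read after ONE-Glo addition.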

Assay [4] deals with Acetylcholinesterase (Homo sapiens) (UniProt P22303). Nature of the assay: Acetylcholinesterase (AChE) small molecule antagonists: colormetric cell-based qHTS assay (AID 1347395; calls by dose curve; further: nearly all actives have a fitted effect of over 30% in size; further: potency means the concentration at half of the fitted maximal effect). In short, it runs like this:
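In this cell-based qHTS, attached SH-SY5Y cells were treated with test chemicals for 30 min, after which acetylthiocholine hydrolysis was followed by DTNB colour development over 90 min at 37 C.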

For assay [5] the target is unchanged. In words: Acetylcholinesterase (AChE) small molecule antagonists: enzyme-based qHTS assay (AID 1347397; calls by dose curve; further: nearly all actives have a fitted effect of over 55% in size). The settings on record: Potency: AChE enzyme activity inhibition. In outline: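 Recombinant human AChE (50 mU/mL) preincubated with compound 30 min at room temperature; acetylthiocholine plus DTNB then added, and thiocholine formation read colorimetrically after 10 min at room temperature. DMSO served as vehicle control.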

For assay [6] the target is unchanged. Nature of the assay: Acetylcholinesterase (AChE) small molecule antagonists: fluorescence cell-based qHTS assay (AID 1347398; calls by dose curve; further: nearly all actives have a fitted effect of over 50% in size). The settings on record: Potency: AChE activity. In outline: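 SH-SY5Y cells (2000/well), attached overnight, incubated with compound 30 min at 37 C. Acetylthiocholine plus Thiolite Green then added for 40 min at room temperature. Thiocholine fluorescence (Ex/Em 490/520 nm) reports cellular AChE activity.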

Assay [7] shares this target. In words: Acetylcholinesterase (AChE) small molecule antagonists: enzyme-based qHTS assay with human liver microsomes (AID 1347399; calls by dose curve; further: nearly all actives have a fitted effect of over 60% in size). The settings on record: Potency: qHTS inhibition. In outline: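 Recombinant human AChE (50 mU/mL in the enzyme mix) and human liver microsomes (0.25 mg/mL final) were preincubated with compound and NADPH (0.25 mg/mL final) for 30 min at 37 C. Acetylthiocholine/DTNB was then added; thiocholine was read colorimetrically after 10 min at room temperature.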

Assay [8] addresses Cytochrome P450 2D6 (Homo sapiens) (UniProt P10635). In words: Cytochrome P450 Family 2 Subfamily D Member 6 (CYP2D6) small molecule antagonists: luciferase reporter qHTS assay (AID 1671196). Further: nearly all actives have a fitted effect of over 50% in size. Further: potency means the concentration at half of the fitted maximal effect. In outline: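 CYP2D6 enzyme–substrate mix was held with compound for 10 min at room temperature, then NADPH regeneration solution was added and the reaction ran 1 h at room temperature. Luciferin product was detected by luminescence after 20 min with detection reagent.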
For orientation: Reporter assays use an easily measured gene product as a stand-in for the process of interest.

Assay [9] concerns the target Cytochrome P450 2C19 (Homo sapiens) (UniProt P33261). Nature of the assay: Cytochrome P450 Family 2 Subfamily C Member 19 (CYP2C19) small molecule antagonists: luciferase reporter qHTS assay (AID 1671197). Further: nearly all actives have a fitted effect of over 65% in size. Further: potency means the concentration at half of the fitted maximal effect. In short, it runs like this:
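P450-Glo CYP2C19 screening system; proluciferin substrate; DMSO compound stocks; 10 min RT preincubation; NADPH regeneration, 1 h at 37C; luciferin detection reagent, 20 min RT; luminescence as RLU.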

Assay [10] addresses Cytochrome P450 2C9 (Homo sapiens) (UniProt P11712). Nature of the assay: Cytochrome P450 Family 2 Subfamily C Member 9 (CYP2C9) small molecule antagonists: luciferase reporter qHTS assay (AID 1671198). Further: nearly all actives have a fitted effect of over 50% in size. Further: potency means the concentration at half of the fitted maximal effect. In outline:
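P450-Glo proluciferin substrate with CYP2C9 enzyme; 10 min RT preincubation, then NADPH regeneration 1 h at 37C; luciferin detection reagent 20 min RT, luminescence in relative luminescence units.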

For assay [11], the target named is Voltage-gated inwardly rectifying potassium channel KCNH2 (Homo sapiens) (UniProt Q12809). In words: Human Ether-a-go-go-Related Gene (hERG) channel small molecule antagonists: fluorescence cell-based qHTS assay (AID 1671200).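 Further: hERG-expressing U2OS cells given a thallium stimulus after FluxOR II dye loading; series mostly up to about 77 µM; nearly all actives have a fitted effect of over 50% in size.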 In short, it runs like this:
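Cell line hERG-U2OS; dye FluxOR II, 1 h RT dark; Tl+ stimulus; ex 480/em 540 nm, read each second for 2 min.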
(hERG is a cardiac potassium channel; its block is linked to QT prolongation.)

Assay [12] concerns the target Cytochrome P450 3A4 (Homo sapiens) (UniProt P08684). In words: Cytochrome P450 Family 3 Subfamily A Member 4 (CYP3A4) small molecule antagonists: luciferase reporter qHTS assay (AID 1671201). Further: nearly all actives have a fitted effect of over 50% in size. Further: potency means the concentration at half of the fitted maximal effect. In outline:
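Room-temperature assay throughout: 10 min compound–enzyme/substrate preincubation, 1 h reaction after NADPH regeneration solution, 20 min detection. Luciferin formed from proluciferin substrate is quantified by luminescence.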

The target of assay [13] is Cytochrome P450 1A2 (Homo sapiens) (UniProt P05177). In words: Cytochrome P450 Family 1 Subfamily A Member 2 (CYP1A2) small molecule antagonists: luciferase reporter qHTS assay (AID 1671199). Further: nearly all actives have a fitted effect of over 50% in size. Further: potency means the concentration at half of the fitted maximal effect. In outline:
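Human CYP1A2 activity measured with a P450-Glo proluciferin substrate; compounds in DMSO preincubated 10 min at room temperature with enzyme-substrate mix, then NADPH regeneration system added for 1 h. Luciferin detection reagent, 20 min, luminescence read.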

“And” between values parts separate entries of the source, which are not always exact repeats. Equal entries are not always repeated. Records with an inconclusive call do not appear. A structure can be active in one record and inactive in another. The source made the active and inactive calls. Unless noted, the call rests on the fitted dose curve; in most records, active means well fitted curve in the direction sought with a large enough effect in the repeat runs; inconclusive means weak or mixed curves; inactive means no such curve, though single readings can be large; an effect the other way counts as inactive or inconclusive.

Sequence of Cytochrome P450 2C9 (Homo sapiens) (P11712 whole entry, looked up): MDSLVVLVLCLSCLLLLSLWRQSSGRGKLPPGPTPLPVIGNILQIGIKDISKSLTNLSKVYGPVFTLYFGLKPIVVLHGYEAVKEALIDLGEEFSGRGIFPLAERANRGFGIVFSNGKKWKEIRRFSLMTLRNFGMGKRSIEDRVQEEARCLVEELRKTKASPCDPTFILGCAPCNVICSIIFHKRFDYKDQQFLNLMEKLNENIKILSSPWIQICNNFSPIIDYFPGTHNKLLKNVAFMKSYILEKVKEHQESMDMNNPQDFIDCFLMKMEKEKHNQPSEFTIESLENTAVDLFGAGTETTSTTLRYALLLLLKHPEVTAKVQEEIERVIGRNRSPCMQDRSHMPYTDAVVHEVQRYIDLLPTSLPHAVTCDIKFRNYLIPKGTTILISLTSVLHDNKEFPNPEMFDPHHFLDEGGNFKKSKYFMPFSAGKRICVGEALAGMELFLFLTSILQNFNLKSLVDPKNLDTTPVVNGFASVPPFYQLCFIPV
Sequence of Acetylcholinesterase (Homo sapiens) (P22303 whole entry, looked up): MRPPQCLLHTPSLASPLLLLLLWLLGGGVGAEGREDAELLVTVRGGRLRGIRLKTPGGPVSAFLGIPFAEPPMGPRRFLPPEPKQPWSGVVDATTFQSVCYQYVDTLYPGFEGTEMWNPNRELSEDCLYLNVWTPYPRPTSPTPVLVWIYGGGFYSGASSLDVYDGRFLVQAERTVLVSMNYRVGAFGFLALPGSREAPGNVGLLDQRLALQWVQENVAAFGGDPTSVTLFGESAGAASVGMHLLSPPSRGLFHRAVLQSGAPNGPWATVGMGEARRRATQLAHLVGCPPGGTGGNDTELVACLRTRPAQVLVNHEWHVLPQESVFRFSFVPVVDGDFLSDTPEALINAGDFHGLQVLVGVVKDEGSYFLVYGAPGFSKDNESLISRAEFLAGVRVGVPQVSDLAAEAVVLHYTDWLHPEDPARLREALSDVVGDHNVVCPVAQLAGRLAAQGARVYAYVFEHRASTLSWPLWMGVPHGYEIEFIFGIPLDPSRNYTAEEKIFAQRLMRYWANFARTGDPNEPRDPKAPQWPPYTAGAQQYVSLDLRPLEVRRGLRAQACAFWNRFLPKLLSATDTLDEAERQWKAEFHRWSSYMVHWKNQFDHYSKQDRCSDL
Sequence of Cytochrome P450 1A2 (Homo sapiens) (P05177 whole entry, looked up): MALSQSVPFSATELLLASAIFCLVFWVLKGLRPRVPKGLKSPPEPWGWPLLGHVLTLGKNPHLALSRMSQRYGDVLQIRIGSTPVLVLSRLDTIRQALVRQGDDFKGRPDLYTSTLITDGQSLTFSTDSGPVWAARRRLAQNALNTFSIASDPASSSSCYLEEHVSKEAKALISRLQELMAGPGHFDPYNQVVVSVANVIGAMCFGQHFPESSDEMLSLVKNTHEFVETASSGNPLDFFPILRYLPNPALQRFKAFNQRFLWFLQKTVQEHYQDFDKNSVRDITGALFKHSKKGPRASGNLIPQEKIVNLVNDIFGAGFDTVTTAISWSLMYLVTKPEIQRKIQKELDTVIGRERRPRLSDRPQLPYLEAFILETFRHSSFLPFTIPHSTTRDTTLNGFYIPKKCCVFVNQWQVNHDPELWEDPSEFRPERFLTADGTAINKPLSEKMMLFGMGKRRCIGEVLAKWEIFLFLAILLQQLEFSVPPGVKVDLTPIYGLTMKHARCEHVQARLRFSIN
Sequence of Cytochrome P450 3A4 (Homo sapiens) (P08684 whole entry, looked up): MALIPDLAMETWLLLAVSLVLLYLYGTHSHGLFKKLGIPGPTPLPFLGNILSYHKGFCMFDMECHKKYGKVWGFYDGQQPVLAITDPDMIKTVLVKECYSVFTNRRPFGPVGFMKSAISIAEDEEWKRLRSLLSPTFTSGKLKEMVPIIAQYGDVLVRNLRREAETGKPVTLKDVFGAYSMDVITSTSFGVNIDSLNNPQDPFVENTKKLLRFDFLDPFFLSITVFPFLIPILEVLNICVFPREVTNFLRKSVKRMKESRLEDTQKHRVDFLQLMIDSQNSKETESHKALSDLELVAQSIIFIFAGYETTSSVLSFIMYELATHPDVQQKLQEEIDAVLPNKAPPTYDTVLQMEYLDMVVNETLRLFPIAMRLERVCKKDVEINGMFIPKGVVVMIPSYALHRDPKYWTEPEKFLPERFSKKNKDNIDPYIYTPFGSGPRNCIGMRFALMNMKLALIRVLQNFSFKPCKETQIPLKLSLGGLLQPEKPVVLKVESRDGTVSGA
Sequence of Cytochrome P450 2D6 (Homo sapiens) (P10635 whole entry, looked up): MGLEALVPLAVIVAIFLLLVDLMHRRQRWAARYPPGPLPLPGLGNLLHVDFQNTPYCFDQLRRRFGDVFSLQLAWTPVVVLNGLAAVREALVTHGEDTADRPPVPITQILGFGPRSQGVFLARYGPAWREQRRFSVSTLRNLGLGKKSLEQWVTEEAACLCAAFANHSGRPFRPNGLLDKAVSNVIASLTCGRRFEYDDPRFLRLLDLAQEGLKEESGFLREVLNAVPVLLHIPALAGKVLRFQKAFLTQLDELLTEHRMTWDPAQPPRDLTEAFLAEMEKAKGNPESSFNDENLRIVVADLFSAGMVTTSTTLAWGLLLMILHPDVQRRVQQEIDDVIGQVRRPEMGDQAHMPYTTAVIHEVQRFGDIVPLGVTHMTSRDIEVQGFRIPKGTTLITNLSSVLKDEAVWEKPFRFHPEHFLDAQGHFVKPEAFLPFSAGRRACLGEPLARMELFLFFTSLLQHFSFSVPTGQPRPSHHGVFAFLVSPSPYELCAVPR
Sequence of Voltage-gated inwardly rectifying potassium channel KCNH2 (Homo sapiens) (Q12809 whole entry, looked up): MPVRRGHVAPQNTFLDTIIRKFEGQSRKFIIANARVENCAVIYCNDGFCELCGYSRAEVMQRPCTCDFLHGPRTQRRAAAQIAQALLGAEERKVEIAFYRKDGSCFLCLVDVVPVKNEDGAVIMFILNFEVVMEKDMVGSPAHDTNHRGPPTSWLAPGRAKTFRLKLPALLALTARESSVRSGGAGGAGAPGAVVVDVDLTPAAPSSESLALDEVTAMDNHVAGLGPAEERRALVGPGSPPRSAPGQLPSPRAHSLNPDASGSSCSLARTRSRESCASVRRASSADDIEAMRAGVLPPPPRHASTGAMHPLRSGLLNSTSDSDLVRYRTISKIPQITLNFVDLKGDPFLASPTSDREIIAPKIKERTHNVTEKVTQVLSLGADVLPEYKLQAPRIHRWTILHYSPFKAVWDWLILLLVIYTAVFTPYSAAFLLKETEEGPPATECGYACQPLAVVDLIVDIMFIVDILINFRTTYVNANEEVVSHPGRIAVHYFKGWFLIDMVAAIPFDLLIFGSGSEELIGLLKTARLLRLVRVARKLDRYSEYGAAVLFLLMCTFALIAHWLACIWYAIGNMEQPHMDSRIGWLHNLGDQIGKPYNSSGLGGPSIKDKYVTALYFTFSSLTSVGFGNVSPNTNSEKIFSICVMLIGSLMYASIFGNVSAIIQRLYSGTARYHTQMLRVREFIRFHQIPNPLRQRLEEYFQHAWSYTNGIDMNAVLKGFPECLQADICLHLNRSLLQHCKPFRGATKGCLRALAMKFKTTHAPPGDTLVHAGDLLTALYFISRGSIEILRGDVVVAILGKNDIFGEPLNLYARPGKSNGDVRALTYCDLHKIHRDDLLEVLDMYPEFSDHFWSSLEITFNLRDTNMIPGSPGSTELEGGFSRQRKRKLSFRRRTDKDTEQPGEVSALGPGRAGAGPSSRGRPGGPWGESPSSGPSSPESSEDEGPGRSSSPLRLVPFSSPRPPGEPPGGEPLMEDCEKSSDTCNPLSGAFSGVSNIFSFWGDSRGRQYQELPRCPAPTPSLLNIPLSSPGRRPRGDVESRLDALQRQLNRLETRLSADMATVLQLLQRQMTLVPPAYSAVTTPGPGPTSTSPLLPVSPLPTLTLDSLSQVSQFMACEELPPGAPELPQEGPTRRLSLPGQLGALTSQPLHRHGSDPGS
Sequence of Nuclear receptor subfamily 1 group I member 2 (Homo sapiens) (O75469 whole entry, looked up): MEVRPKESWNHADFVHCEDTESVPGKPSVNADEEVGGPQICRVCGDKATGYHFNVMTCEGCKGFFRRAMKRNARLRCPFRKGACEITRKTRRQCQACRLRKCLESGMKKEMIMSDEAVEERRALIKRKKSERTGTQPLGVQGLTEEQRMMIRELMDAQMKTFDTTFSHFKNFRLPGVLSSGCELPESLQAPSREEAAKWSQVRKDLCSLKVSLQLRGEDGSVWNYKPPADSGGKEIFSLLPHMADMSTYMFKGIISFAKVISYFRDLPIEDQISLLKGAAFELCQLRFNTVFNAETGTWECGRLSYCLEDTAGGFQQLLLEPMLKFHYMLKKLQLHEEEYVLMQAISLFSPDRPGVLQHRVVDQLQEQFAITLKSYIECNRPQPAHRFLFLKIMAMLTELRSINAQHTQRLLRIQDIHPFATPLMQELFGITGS
Sequence of Cytochrome P450 2C19 (Homo sapiens) (P33261 whole entry, looked up): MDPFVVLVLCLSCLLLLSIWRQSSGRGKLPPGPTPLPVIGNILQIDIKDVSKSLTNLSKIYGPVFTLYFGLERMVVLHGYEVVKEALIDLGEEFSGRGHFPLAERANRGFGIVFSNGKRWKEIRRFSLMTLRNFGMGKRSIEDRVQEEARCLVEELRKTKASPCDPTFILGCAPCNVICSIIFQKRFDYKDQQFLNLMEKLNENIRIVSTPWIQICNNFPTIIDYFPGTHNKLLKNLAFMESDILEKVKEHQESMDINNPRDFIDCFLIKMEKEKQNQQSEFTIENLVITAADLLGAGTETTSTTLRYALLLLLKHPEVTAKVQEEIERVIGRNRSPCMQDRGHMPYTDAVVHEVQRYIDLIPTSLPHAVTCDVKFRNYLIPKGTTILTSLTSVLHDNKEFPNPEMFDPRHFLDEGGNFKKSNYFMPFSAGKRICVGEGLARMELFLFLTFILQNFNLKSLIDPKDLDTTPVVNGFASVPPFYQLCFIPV

Regarding `CC1C=[C-]C=C1.[C-]#[O+].[C-]#[O+].[C-]#[O+].[Mn]`, the result in assay [1] was inactive. The Potency entry in assay [2], in assay [4], in assay [5], in [6], in assay [7] and in assay [8] was “inactive” each time. The Potency entry in [9], in assay [10], in assay [11] and in assay [12] was “inactive” each time. The Potency in [3] was 54.5 µM (active) and 19.2 µM (active).
`COP(N)(=O)SC` (stereo not drawn): the outcome in assay [1] was inactive. The Potency result in assay [2], in assay [3], in assay [7], in assay [8], in [13] and in assay [11] was “inactive” throughout. In addition, the Potency entry in assay [12] was “inactive”. Moreover, the Potency in [9] is 39.3 µM (active) and inactive.
As to `COC(=O)c1ccccc1N`, in assay [1], the molecule was called inactive. The Potency result in assay [2], in [3], in [4], in [5], in [6] and in [7] was “inactive” throughout. For the same molecule, the Potency result in [8], in assay [9], in [11] and in assay [12] was “inactive” throughout. Further, the Potency in assay [13] was 34.4 µM (active) and 39.9 µM (active).
For `Cc1[nH]c(=O)n(C(C)(C)C)c(=O)c1Cl`, in [1], the outcome was inactive. The Potency entry in [2], in assay [3], in [4], in assay [5], in [6] and in assay [7] was “inactive” in each case. Also, the Potency entry in [8], in assay [10], in [11] and in assay [12] was “inactive” in each case. Further, the Potency in assay [9] was 71.7 µM (active) and 31.7 µM (active).
Consider `O=c1[nH]c2ccccc2c(=O)o1`, for which the call in [1] was inactive. The Potency result in assay [2], in assay [3], in assay [4], in assay [5], in assay [6] and in assay [7] was “inactive” throughout. For the same molecule, the Potency result in assay [8], in [9], in [10], in [11] and in assay [12] was “inactive” in each case. In addition, the Potency result in [13] is “inactive and 35.6 µM (active)”.
As for `Cc1cc(Cl)ccc1O`, the result in [1] was inactive. The Potency result in assay [2], in assay [3], in assay [4], in [5], in [6] and in assay [7] was “inactive” throughout. Also, the Potency result in assay [11] and in assay [12] was “inactive” each time. Moreover, the Potency in assay [8] was 19.4 µM (active) and 12.6 µM (active); in assay [13], 30.8 µM (active) and 31.7 µM (active).
Consider `CCOP(=S)(OCC)SCCSCC`, for which the result in assay [1] was inactive. For the same molecule, the Potency entry in assay [2], in assay [3], in [5], in assay [6], in assay [7] and in [11] was “inactive” each time. The Potency in assay [8] was 20.6 µM (active) and inactive; in [9], 3.67 µM (active) and 1.07 µM (active); in assay [10], 32.7 µM (active) and 15.1 µM (active); in [13], 26 µM (active) and 7.57 µM (active); in assay [12] it was 4.12 µM (active) and 3.8 µM (active).
For `CCC(C)(CC)c1cc(NC(=O)c2c(OC)cccc2OC)on1`, the molecule was classed as inactive in assay [1]. Further, the Potency result in [2], in assay [5], in [7], in assay [8] and in assay [11] was “inactive” throughout. In addition, the Potency in [3] is 4.34 µM (active) and 831 nM (active); in assay [9], 40 µM (active) and 68.3 µM (active); in assay [10], 35.7 µM (active) and 34.2 µM (active); in assay [12], 799 nM (active) and 1.93 µM (active).
As to `NCC(O)c1ccc(O)cc1` (stereo not drawn), the molecule was classed as inactive in [1]. Also, the Potency result in assay [2], in assay [3], in assay [8], in assay [9], in assay [10] and in [13] was “inactive” each time. The Potency result in assay [11] and in assay [12] was “inactive” in each case.
`CCOP(OCC)OCC`: the molecule was classed as inactive in [1]. For the same molecule, the Potency result in assay [2], in assay [3], in assay [5], in assay [6], in assay [7] and in assay [9] was “inactive” each time. Moreover, the Potency entry in assay [10], in assay [13], in assay [11] and in assay [12] was “inactive” in each case. The Potency entry in [4] is “inactive and 28.3 µM (active)”; in [8] it was 91 µM (active) and 35.6 µM (active).
`CC(C)(Cl)Cl`: the call in assay [1] was inactive. Further, the Potency entry in assay [2], in assay [3], in assay [4], in [5], in assay [6] and in assay [7] was “inactive” in each case. Moreover, the Potency entry in [8], in assay [10], in [11] and in [12] was “inactive” each time. Also, the Potency was 40.6 µM (active) and 71 µM (active) in assay [9]; “inactive and 44.8 µM (active)” in assay [13].
As for `O=S(=O)(c1ccc(O)cc1)c1ccc(O)cc1`, the molecule was called inactive in assay [1]. The Potency entry in assay [2], in assay [3], in assay [4], in [5], in assay [6] and in [7] was “inactive” throughout. Further, the Potency entry in assay [10], in [13], in assay [11] and in assay [12] was “inactive” in each case. The Potency in assay [9] is 17.9 µM (active) and 22.4 µM (active).
